The source of these data is PubChem BioAssay (NCATS).

Results filed as inconclusive are left out. Values without a mark were called inactive. Calls of active or inactive are those of the source. Calls follow the shape of the dose curve; as a rule, active = well fitted inhibition curve with a large enough effect; inconclusive = small, poorly fitted or top-dose-only effect; inactive = no such curve, though single readings can be large or run the other way.
Potency is read from the fitted curve at half-maximal effect.

A short description of the assay: BET inhibitor-based combinations targeting novel dependencies in MECOM-rearranged (r) AML: MV-4-11 cell line (AID 2202233). Also: nearly all actives have a fitted effect of over 45% in size. The conditions noted are these: MV-4-11 AML viability, CellTiter-Glo luminescence, 48 h; series mostly up to 46 µM; viability, % of control: at the top concentration. From the text:
Ecotropic viral insertion site 1 (EVI1) is located on chromosome 3q26.2 as part of the MECOM (MDS and EVI1 complex) locus. Under normal hematopoiesis, EVI1 is a regulator of hematopoietic stem cell maintenance and self-renewal and EVI1 levels decrease as the cells differentiate. In approximately 5-10% of de novo acute myeloid leukemia (AML) EVI1 is aberrantly expressed, including Chromosomal inv(3)(q21;q26.2) or t(3;3)(q21;q26.2) alterations (MECOM-r) that account for about 50% of AML with EVI1 overexpression 31. AMLs with high levels of EVI1 have a poor prognosis and an overall survival time averaging between 10-14 months. EVI1 overexpression confers resistance in leukemia cells, highlighting the need to develop new targeted therapies for EVI1 overexpressing AMLs. Here, we performed an unbiased chemical drug screening by evaluating the single agent activity of a collection of 2,480 oncology-focused, approved and investigational drugs (NCATS Mechanism Interrogation Plates, MIPE v5.0) against a panel of seven AML cell lines. These included four MECOM-r cell-lines (AML-191, AML-194, UCSD-AML1 and HNT-34) and three non-MECOM-r AMLs (MV4-11, OCI-AML3 and SET-2). Exploiting the mechanistic redundancy built in the library, we identified target-level sensitivities in MECOM-r AML cells and relative activity as compared to other AML subtypes.
A collection of 2480 mechanistically annotated dugs (MIPE v5.0) was used to screen four 3q26.2 rearranged AML cell lines and three non-3q26.2 rearranged AML cell lines. This library purposely exploits redundancy by including multiple inhibitors of key onco-targets, while simultaneously encompassing mechanistic diversity, targeting more than 800 distinct mechanisms of action. Briefly, cells were seeded in 5 uL of growth media using a Multidrop Combi dispenser into 1536 well white polystyrene tissue culture treated plates (Corning) at a density of 500cells/well. For each cell-line, for each of the 2480 drugs in MIPE v5.0 library, an 11-point dose curve was generated via a 1536 pin-tool. Plates were incubated for 48 hr at standard incubator conditions, covered by a stainless steel gasketed lid to prevent evaporation. Cell viability was determined by luminescence based, Cell Titer Glo assay (Promega). In detail, 3 uL of Cell Titer Glo were added to each well and plates were incubated at room temperature for 15 min with a stainless-steel lid in place. Luminescence readings were taken using a Viewlux (PerkinElmer) with a 2 s exposure time per plate. Compound dose-response curves were normalized to DMSO and empty well controls on each plate. Quantitative drug activity data from dose-response curves was determined utilizing area Under the Curve (AUC) and Z-transformed AUC (Z-AUC, a mean-centering transformation applied to each individual cell-line screened).
`CN[C@@H]1Cc2cccc3[nH]c(=O)n(c23)C1`: the “viability, % of control” value is 136%.
Still for that read-out and setting: to `C[C@]12CC[C@@H]3c4ccc(OC(=O)N(CCCl)CCCl)cc4CC[C@H]3[C@@H]1CC[C@@H]2OP(=O)(O)O` belongs 105%.
For `CC(=O)O[C@@]12CO[C@@H]1C[C@H](O)[C@@]1(C)C(=O)[C@H](O)C3=C(C)[C@@H](O)C[C@@](O)([C@@H](OC(=O)c4ccccc4)[C@H]21)C3(C)C`, the Potency is 23.5 µM (active).
As to `Cc1ccccc1-n1c(Cn2cnc3c(N)ncnc32)nc2cccc(C)c2c1=O`, the Potency was 1.48 µM (active).
Turning to `CCc1c(C(=O)C(N)=O)c2c(OCC(=O)O)cccc2n1Cc1ccccc1`, the “viability, % of control” value is 110%.
Still for that read-out and setting: with `O=P1(NCCCl)OCCCN1CCCl` (stereo not given) the figure was 120%; with `COc1cc(C)[nH]c(=O)c1CNC(=O)c1c(C)n([C@H](C)C2CCOCC2)c2ccccc12`, 116%.
Take `O=S(=O)(CC1CS1)c1ccc(Oc2ccccc2)cc1` (stereo not given): the Potency is 11.8 µM (active).
On the same count and under the same terms, to `CCOc1ccccc1-n1c(C(C)N2CCN(C(=O)COc3ccc(Cl)cc3)CC2)nc2ccccc2c1=O` (stereo not given) belongs 3.32 µM (active).
For the compound `C/C(O)=C(\C#N)C(=O)Nc1cc(Br)ccc1Br`, the “viability, % of control” value is 114%.
Turning to `O=C(CBr)N1CC([N+](=O)[O-])([N+](=O)[O-])C1`, the Potency was 34 µM (active).
Take `CN1C(=O)CCS(=O)(=O)C1c1ccc(Cl)cc1` (stereo not given): the “viability, % of control” value was 107%.
Still for that read-out and setting: to `O=C(O)CNC(=O)C1C(=O)N(C2CCCCC2)C(=O)N(C2CCCCC2)C1=O` belongs 91%.
Take `CC(C)(O)/C=C\C(=O)[C@](C)(O)[C@H]1[C@H](O)C[C@]2(C)[C@@H]3CC=C4[C@@H](C=C(O)C(=O)C4(C)C)[C@]3(C)C(=O)C[C@@]12C`: the Potency was 0.148 µM (active).
Consider `CN(C)CCN(C)CCc1ccc(Cl)c(Cl)c1`, for which the “viability, % of control” value was 122%.
With `CC(C)[C@]12O[C@H]1[C@@H]1O[C@]13[C@]1(O[C@H]1C[C@H]1C4=C(CC[C@@]13C)C(=O)OC4)[C@@H]2O`, the Potency was 0.0372 µM (active).
For `N[C@@H](Cc1ccc(N(CCCl)CCCl)cc1)C(=O)O`, the Potency was 1.48 µM (active).
With `CC(C)(O)C(=O)Nc1ccc([N+](=O)[O-])c(C(F)(F)F)c1`, the Potency is 16.6 µM (active).
As to `Cc1sc2c(c1C)C(c1ccc(Cl)cc1)=N[C@@H](CC(=O)OC(C)(C)C)c1nnc(C)n1-2`, the Potency was 0.209 µM (active).
Still for that read-out and setting: to `Cc1c(N)nc([C@H](CC(N)=O)NC[C@@H](N)C(N)=O)nc1C(=O)N[C@H](C(=O)N[C@@H](C)[C@H](O)[C@@H](C)C(=O)N[C@@H](C(=O)NCCc1nc(-c2nc(C(=O)NCCC[S+](C)C)cs2)cs1)[C@@H](C)O)C(O[C@H]1O[C@H](CO)[C@H](O)[C@@H](O)[C@H]1O[C@H]1O[C@H](CO)[C@@H](O)[C@H](OC(N)=O)[C@@H]1O)c1cnc[nH]1` (stereo not given in full) belongs 4.56 µM (active).
In the case of `NN=C(N)N`, the “viability, % of control” value was 115%.
On to `C[C@@H]1C[C@@H]([C@H](O)CC2CC(=O)NC(=O)C2)C(=O)[C@@H](C)C1`, for which the Potency was 0.525 µM (active).
Still for that read-out and setting: to `C/C(=C\c1csc(C)n1)[C@@H]1C[C@@H]2O[C@]2(C)CCC[C@H](C)[C@H](O)[C@@H](C)C(=O)C(C)(C)[C@@H](O)CC(=O)O1` belongs 0.0093 µM (active).
Regarding `N#CC(O[C@@H]1O[C@H](CO[C@@H]2O[C@H](CO)[C@@H](O)[C@H](O)[C@H]2O)[C@@H](O)[C@H](O)[C@H]1O)c1ccccc1` (stereo not given in full), the “viability, % of control” value is 67.3%.
For `C[C@@H]1O[C@@H](O[C@@H]2C=C3CC[C@@H]4[C@H](CC[C@]5(C)[C@@H](c6ccc(=O)oc6)CC[C@]45O)[C@@]3(C)CC2)[C@H](O)[C@H](O)[C@H]1O`, the Potency is 0.0295 µM (active).
Still for that read-out and setting: to `COC(=O)[C@]12CCC(C)(C)C[C@H]1[C@H]1C(=O)C=C3[C@@]4(C)C=C(C#N)C(=O)C(C)(C)[C@@H]4CC[C@@]3(C)[C@]1(C)CC2` belongs 0.417 µM (active); to `CO[C@H]1CCC(O[C@H]2C[C@H]([C@]3(C)CC[C@]4(C[C@H](O)[C@@H](C)[C@@H]([C@@H](C)/C=C(\C)C(=O)[C@H](C)C[C@H](C)C(=O)O)O4)O3)O[C@]3(O[C@@H]([C@H]4O[C@@](O)(CO)[C@H](C)C[C@@H]4C)C[C@@H]3C)[C@@H]2C)O[C@@H]1C` (stereo not given in full), 0.372 µM (active).
Same read-out and setting: with `CCN1CCN(C(=O)Cc2ccc(Nc3ncc(F)c(Nc4ccc(C(=O)Nc5ccccc5Cl)cc4)n3)cc2)CC1` the figure was 1.48 µM (active).
With `CCCC[N+]1(C)[C@H]2CC(OC(=O)[C@H](CO)c3ccccc3)C[C@H]1[C@H]1O[C@H]12` (stereo not given in full), the “viability, % of control” value is 124%.
Still for that read-out and setting: to `CN(C)[C@@H]1C(=O)C(C(N)=O)=C(O)[C@@]2(O)C(=O)C3=C(O)c4c(O)cccc4[C@@](C)(O)[C@H]3[C@H](O)[C@@H]12` belongs 99.6%.
With `O=C(Nc1ccncc1)C(=O)c1cn(Cc2ccc(Cl)cc2)c2ccccc12`, the Potency was 0.296 µM (active).
Still for that read-out and setting: with `Cn1c(CCCC(=O)O)nc2cc(N(CCCl)CCCl)ccc21` the figure was 10.5 µM (active); with `CC1(C)CC[C@]2(NC(=O)C(C)(F)F)CC[C@]3(C)[C@H](C(=O)C=C4[C@@]5(C)C=C(C#N)C(=O)C(C)(C)[C@@H]5CC[C@]43C)[C@@H]2C1`, 1.18 µM (active).
As for `C[C@@H]1O[C@@H](O[C@H]2C[C@@H](O)[C@]3(CO)[C@H]4[C@H](O)C[C@]5(C)[C@@H](C6=CC(=O)OC6)CC[C@]5(O)[C@@H]4CC[C@]3(O)C2)[C@H](O)[C@H](O)[C@H]1O`, the Potency is 0.118 µM (active).
Turning to `CC1=C2C[C@H]3[C@@H](CC=C4C[C@@H](O)CC[C@@]43C)[C@@H]2CC[C@]12O[C@@H]1C[C@H](C)CN[C@H]1[C@H]2C`, the “viability, % of control” value was 99%.
Same read-out and setting: with `C#CCN(C)[C@H](C)Cc1ccccc1` the figure was 98.6%.
`C/C=C(/C)C(=O)O[C@H]1C(C)=C2[C@H]([C@@H]1OC(=O)CCCCCCC)[C@@](C)(OC(C)=O)C[C@H](OC(=O)CCC)[C@@]1(O)[C@H]2OC(=O)[C@@]1(C)O`: the Potency was 0.166 µM (active).
In the case of `O=C(O)CCCc1ccc(N(CCCl)CCCl)cc1`, the “viability, % of control” value was 3.86%.
With `Fc1ccc(C(OCCN2CCN(CCCc3ccccc3)CC2)c2ccc(F)cc2)cc1`, the Potency is 10.5 µM (active).
As to `CC1(C)CC(O)CC(C)(C)N1O`, the “viability, % of control” value was 108%.
